Measured values taken from PubChem BioAssay (NCATS).
Results filed as inconclusive are left out. Activity calls are given as the source filed them. Calls come from the whole dose curve; as a rule, active = well fitted inhibition curve with a large enough effect; inconclusive = small, poorly fitted or top-dose-only effect; inactive = no such curve, though single readings can be large or run the other way.

What follows are compounds tested against Cytochrome P450 3A4 (Homo sapiens) (UniProt P08684) (assay: qHTS Assay for Inhibitors and Substrates of Cytochrome P450 3A4 (AID 884; note: nearly all actives have a fitted effect of over 50% in size)). Conditions: recombinant CYP3A4, Luciferin-PPXE luminescence; series mostly up to 57.1 µM.
Sequence of Cytochrome P450 3A4 (Homo sapiens) (P08684 whole entry, looked up): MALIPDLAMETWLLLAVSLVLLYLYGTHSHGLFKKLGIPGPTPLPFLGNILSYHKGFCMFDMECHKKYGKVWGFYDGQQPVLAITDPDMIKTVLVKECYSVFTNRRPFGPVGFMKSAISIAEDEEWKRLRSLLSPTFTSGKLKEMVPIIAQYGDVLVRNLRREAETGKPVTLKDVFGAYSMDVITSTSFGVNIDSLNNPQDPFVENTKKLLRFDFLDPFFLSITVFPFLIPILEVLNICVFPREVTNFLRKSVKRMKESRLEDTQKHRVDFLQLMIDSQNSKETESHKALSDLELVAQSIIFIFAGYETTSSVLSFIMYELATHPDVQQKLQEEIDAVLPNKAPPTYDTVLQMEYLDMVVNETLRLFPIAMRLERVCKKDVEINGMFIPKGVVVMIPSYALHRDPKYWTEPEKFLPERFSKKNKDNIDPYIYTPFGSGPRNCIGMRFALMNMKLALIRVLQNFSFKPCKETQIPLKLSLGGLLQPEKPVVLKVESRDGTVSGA
In short: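 Luminescent readout of luciferin produced by CYP3A4 (20 nM) dealkylation of Luciferin-PPXE, 25 uM (its KM). NADPH-driven reaction ran 60 min at RT after 10 min compound preincubation; data scaled to 57 uM ketoconazole as 100% inhibition.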
Potency is the fitted concentration of half-maximal effect.

Potency, active:
CCC1=C2CC[C@H]3C(=O)N(c4ccccc4)C(=O)[C@H]3[C@H]2[C@@]2(C)C(=NCc3ccccc3)OC(=O)N2C1=O 3.98 µM
COC(=O)[C@@H]1C[C@@]2(O)[C@@H](O)[C@@H](O)[C@@H](O)C[C@H]2N1Cc1ccc(C(C)(C)C)cc1 12.6 µM
CCC1=C(OC(=O)N(CC)CC)N2C(=O)OC(=NCC3CC3)[C@]2(C)[C@H]2C1=CC[C@H]1C(=O)N(c3ccccc3)C(=O)[C@H]12 3.16 µM
O=C1C=C(NCCO)C(=O)c2cnccc21 7.94 µM
CC(Cc1ccccc1)C(=O)NCCc1c[nH]c2ccccc12 (stereo unspecified) 2.51 µM
CCC1=C2CC[C@H]3C(=O)N(CC(=O)OC)C(=O)[C@H]3[C@H]2[C@@]2(C)C(=NCCc3c[nH]c4ccccc34)OC(=O)N2C1=O 6.31 µM
COC(=O)c1ccc(C23CC4(C2)[C@H](CN(Cc2cccnc2)[C@@H]4c2ccccc2)C3c2ccccc2)cc1 (stereo partly specified) 3.98 µM
COC(=O)[C@@H]1C[C@@H]2CC[C@@H](O)C[C@@H]2N1Cc1ccc(Cl)cc1 15.8 µM
CCC1=C2CC[C@H]3C(=O)N(CC)C(=O)[C@H]3[C@H]2[C@@]2(Cc3ccccc3)C(=O)N(Cc3ccccc3)C(=O)N2C1=O 3.98 µM
COC(=O)[C@@H]1C[C@@H]2CC[C@@H](O)C[C@@H]2N1Cc1ccc(-c2ccccc2)cc1 20 µM
c1ccc(C2[C@H]3CN(Cc4cccnc4)[C@H](c4ccccc4)C34CC2(c2ccccc2)C4)cc1 (stereo partly specified) 1.58 µM
